# Source: PubChem BioAssay (several laboratories)
# Most compounds without a hit are left out; they make up all but 6.6% or so of the library.
# Gli-Sufu antag – Gli-Sufu pathway antagonism. 0.74% of 340,000 active. AID 588413. inhibition, % at 5 µM. Sufu-KO-LIGHT fibroblasts, Gli luciferase reporter luminescence;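 active = inhibition above about 55%, limit read from the data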;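 note: 0% = DMSO-treated cells and 100% = wells with medium but no cells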
# Mdm2-MdmX inh – disrupts the human Mdm2-MdmX interaction. O15151+Q00987. SaOS-2 split-luciferase Mdm2/MdmX complementation, luminescence. inhibition, % at 8 µM. 3% of 330,000 active. AID 485346;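 active = inhibition of at least 50% at 8 µM in the primary screen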
# MPTP inh – permeability transition pore inhibition. isolated mouse mitochondria, Ca2+ swelling absorbance, 30 min. inhibition, % at 10 µM. 1.4% of 360,000 active;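 active = inhibition of 50% or more, scaled per plate between neutral and stimulator controls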;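 note: 0% = DMSO wells given calcium and 100% = 1 mM EGTA wells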
# CSC inhib – cancer stem cell inhibition. cancer stem cell-like cells viability, luminescence. inhibition, % at 7.5 µM. 1.1% of 300,000 active. AID 2717; in the data active = inhibition above about 75%; tested in HMLE shEcad cells
# GRIN3A LBD mod – modulators (binders) of human NR3A ligand-binding domain; 2.5% of 340,000 active; AID 1259313; Tm shift relative to glycine control, % at 25 µM; NR3A LBD differential scanning fluorimetry, Tm shift; 0% = protein alone, 100% = glycine-bound protein;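 active = melting temperature shift of at least 10% of the positive control shift, at one fixed dose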
# Beta apoptosis – beta cell apoptosis inhibition; INS-1E cytokine-induced death, ATP luminescence, 48 h; percent of positive-control rescue, neutral wells zero; protection from apoptosis, % (concentration not given with the values); 0.8% of 300,000 active; AID 435005;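 active = Every replicate reaches about 75%, or at least half do and their mean reaches it too, limit read from the data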;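 note: 0% = cytokine-treated negative control wells and 100% = positive control rescue; higher means more ATP so stronger rescue from cytokine killing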
# The depositor's hits bear a star; · = no result given; ! = a repeat was not active.
SMILES,Gli-Sufu antag,Mdm2-MdmX inh,MPTP inh,CSC inhib,GRIN3A LBD mod,Beta apoptosis
O=S(=O)(NCC1CCCO1)c1ccccc1 (stereo unspecified),26,11,1,-9,-3,-2
Cc1ccc(/C=N/n2c(-c3ccc(Cl)cc3)n[nH]c2=S)s1,0,31,1,-1,21*,-4
CC(C)n1nnnc1SCC(=O)N1CCN(Cc2ccc3c(c2)OCCO3)CC1,-5,7,0,-13,0,4
Cc1ccc(-c2csc3ncnc(N4CCN(S(=O)(=O)c5ccc(C#N)cc5)CC4)c23)cc1,·,·,0,·,·,·
COc1ccccc1OCC(O)Cn1nc(C)cc1C (stereo unspecified),-5,-20,0,-13,0,1
COc1cc(OC)cc(-c2nnc(SCC(=O)N(Cc3ccccc3)C(C)(C)C)o2)c1,12,40,2,113*,6,20
O=C1/C(=N\S(=O)(=O)c2cccs2)C([n+]2ccccc2)=C([O-])c2ccccc21,23,26,1,29,0,97*
COC(=O)c1c(-c2ccc(N(C)C)cc2)sc2ccc(OC)cc12,34,-176,3,106*,-17,7
Cn1c(=O)[nH]c(=O)c2c1nc(N1CCOCC1)n2CCc1ccccc1,-1,1,0,7,1,0
COc1ccccc1NS(=O)(=O)c1cc(N)ccc1N1CCCCC1,44,28,-1,-8,33*,-3
O=C(N/N=C/C=C/c1ccccc1[N+](=O)[O-])c1ccncc1,0,13,1,-11,-1,-7
O=C(/C=C/c1ccc(S(=O)(=O)NCc2ccco2)cc1)N1CCN(c2ccccc2)CC1,32,24,0,-2,16*,1
N#CC1(NC(=O)COC(=O)c2cc(O)c3ccccc3c2O)CCCCC1,15,30,0,89*,-5,-2
CN1CCc2c(sc3nc(NCCO)n(-c4cccc(Cl)c4)c(=O)c23)C1,6,15,-1,-11,0,-3
CCc1cc(C(=O)Nc2cc(S(=O)(=O)N3CCOCC3)ccc2N2CCN(CC)CC2)sc1C,17,·,0,·,4,·
Cc1ccccc1Cn1c(=N)n(CC(O)c2ccco2)c2ccccc21 (stereo unspecified),10,38,-2,-7,-1,10
Cc1ccc(C(=O)Nc2cccc(C(O)c3ccccc3)c2)cc1 (stereo unspecified),-10,-7,2,0,1,6
CCOc1cc(/C=C2\C(=O)N(c3nc(-c4ccc(Br)cc4)cs3)N=C2c2ccccc2)ccc1O,0,11,43,99*,16*,·
CN(C(=O)c1cccc(NC(=O)Cc2ccc(NC(=O)C3CCCN(S(=O)(=O)c4cccc([N+](=O)[O-])c4)C3)cc2)c1)C1CCCC1 (stereo unspecified),5,·,1,·,10*,·
Nc1ccc2c(c1)N=[N+]([O-])c1cc(N)ccc1C2,6,-26,0,-7,6,-1
O=C(c1ccc(S(=O)(=O)N2CCCCC2)cc1)N1CCN(c2ccccc2)CC1,7,-14,-2,-14,-1,3
CCOc1ccc(N=Cc2c(C)[nH]n(-c3nc4ccccc4[nH]3)c2=O)cc1,16,35,1,118*,-4,114*
COc1cc2cc(CN(Cc3cccs3)C(=S)Nc3ccc(C)cc3)c(=O)[nH]c2cc1OC,32,6,1,14,12*,18
Cc1ccc(NC(=O)Nc2cccs2)cc1,18,-117,-6,10,11*,-2
CCOc1ccccc1N1CCN(C(=O)c2ccc3c(c2)OCO3)CC1,13,22,-1,-3,10*,-2
CC1=NN(c2ccccc2)C(=O)/C1=C/c1c(O)n(-c2ccc(F)c(Cl)c2)[nH]c1=O,-45,-47,·,103*,7,1
CC1CCN(S(=O)(=O)c2ccc(NC(=O)c3ccncc3)cc2)CC1,16,2,-1,-1,12*,13
COc1ccc(NC(=O)COC(=O)CC2Sc3ccccc3NC2=O)cc1 (stereo unspecified),-8,-3,-1,·,4,·
CS(=O)(=O)N(CCc1ccccc1)CC(=O)NCc1ccc2c(c1)OCO2,-14,14,-2,-2,0,-1
